Data on one sequence can be found in article PMC7862700, “An all-to-all approach to the identification of sequence-specific readers for epigenetic DNA modifications on cytosine”.

Holding throughout (assay): DAPPL (digital affinity profiling via proximity ligation, sequencing); 10 mM Tris-HCl pH 7.5, 50 mM NaCl, 1 mM DTT, 4% glycerol, room temperature, 30 min; GST-TFs on glutathione beads, 16-mer random dsDNA library, 0.1% formaldehyde crosslink after washing; high values mean tight binding
One experiment addresses T1, FEV (Homo sapiens, UniProt Q99581 1-238).
T1 sequence: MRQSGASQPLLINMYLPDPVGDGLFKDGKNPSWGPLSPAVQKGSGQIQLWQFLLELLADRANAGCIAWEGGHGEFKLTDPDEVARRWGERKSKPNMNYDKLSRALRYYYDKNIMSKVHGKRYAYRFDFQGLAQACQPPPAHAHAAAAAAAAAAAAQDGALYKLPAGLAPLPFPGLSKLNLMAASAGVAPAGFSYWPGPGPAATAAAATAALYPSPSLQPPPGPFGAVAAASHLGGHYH
The settings on record: protein: recombinant; tags: N-terminal GST; dsDNA, one strand shown. The method in brief: (§1)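 Human transcription factors carrying a GST fusion were produced in yeast, bound to glutathione beads, tagged with DNA barcodes and pooled together with a tag-only sample. Each pool was held with 200 nmole of a random double-stranded 16-mer DNA library in Tris/NaCl/DTT/glycerol buffer for 30 min at room temperature, then washed, crosslinked in 0.1% formaldehyde, proximity-ligated with BsaI/T4 ligase (1 h, 37 °C), PCR-amplified and sequenced on an Illumina NextSeq500. Binding signal is the read frequency of each hexamer for a given factor divided by its frequency in the tag-only sample.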

A further experiment concerns the target ETV5 (Homo sapiens, UniProt P41161 1-510). Conditions: protein: recombinant; tags: N-terminal GST; dsDNA, one strand shown. The method, boiled down:
as §1

The target of a further experiment is HSF1 (Homo sapiens, UniProt Q00613 1-529). The settings on record: protein: recombinant; tags: N-terminal GST; chain copies: 3; dsDNA, one strand shown. The method, boiled down:
as §1

The next experiment addresses T2, SPIC (Homo sapiens, UniProt Q8N5J4 1-248).
T2 sequence: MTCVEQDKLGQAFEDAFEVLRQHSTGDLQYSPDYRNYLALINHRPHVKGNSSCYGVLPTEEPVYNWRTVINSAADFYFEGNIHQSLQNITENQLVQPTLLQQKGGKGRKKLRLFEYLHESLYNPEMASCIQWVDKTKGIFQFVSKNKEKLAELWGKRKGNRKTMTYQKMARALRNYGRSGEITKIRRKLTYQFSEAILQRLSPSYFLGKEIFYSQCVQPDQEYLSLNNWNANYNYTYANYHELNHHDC
The settings on record: protein: recombinant; tags: N-terminal GST; dsDNA, one strand shown. The method, boiled down:
as §1

For another experiment, the target named is ELF4 (Homo sapiens, UniProt Q99607 1-663). The settings on record: protein: recombinant; tags: N-terminal GST; dsDNA, one strand shown. The method in brief: as §1
Chain of ELF4 (Q99607 whole entry): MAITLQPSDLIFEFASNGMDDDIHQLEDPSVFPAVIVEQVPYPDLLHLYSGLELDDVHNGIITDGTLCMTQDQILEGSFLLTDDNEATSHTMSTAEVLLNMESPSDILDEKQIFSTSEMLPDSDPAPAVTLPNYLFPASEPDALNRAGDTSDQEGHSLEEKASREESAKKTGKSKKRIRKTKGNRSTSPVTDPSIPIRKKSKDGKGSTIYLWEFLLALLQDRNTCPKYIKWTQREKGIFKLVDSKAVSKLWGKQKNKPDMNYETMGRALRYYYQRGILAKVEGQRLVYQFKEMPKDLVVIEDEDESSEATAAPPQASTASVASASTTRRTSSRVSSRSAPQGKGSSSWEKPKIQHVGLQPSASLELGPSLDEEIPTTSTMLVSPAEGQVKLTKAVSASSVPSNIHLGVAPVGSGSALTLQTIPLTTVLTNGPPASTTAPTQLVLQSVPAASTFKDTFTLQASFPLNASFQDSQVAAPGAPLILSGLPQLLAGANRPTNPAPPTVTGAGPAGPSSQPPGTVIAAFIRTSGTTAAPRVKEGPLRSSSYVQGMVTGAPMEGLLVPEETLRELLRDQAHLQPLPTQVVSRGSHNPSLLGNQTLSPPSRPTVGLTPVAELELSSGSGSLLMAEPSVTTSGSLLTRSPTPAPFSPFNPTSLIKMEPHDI
Another experiment concerns the target T3, ELK4 (Homo sapiens, UniProt P28324-2 1-405).
T3 sequence: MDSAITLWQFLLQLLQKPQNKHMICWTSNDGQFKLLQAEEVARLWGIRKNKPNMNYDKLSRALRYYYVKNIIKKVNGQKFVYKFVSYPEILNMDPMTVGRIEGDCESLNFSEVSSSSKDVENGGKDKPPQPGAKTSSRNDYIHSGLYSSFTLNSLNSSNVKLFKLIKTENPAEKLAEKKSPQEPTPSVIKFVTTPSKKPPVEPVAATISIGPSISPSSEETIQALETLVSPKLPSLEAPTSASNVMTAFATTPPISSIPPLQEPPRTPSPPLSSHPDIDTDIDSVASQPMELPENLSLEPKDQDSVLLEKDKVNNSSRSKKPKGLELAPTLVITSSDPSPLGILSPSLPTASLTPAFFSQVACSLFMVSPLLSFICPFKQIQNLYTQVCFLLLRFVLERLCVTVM
The settings on record: protein: recombinant; tags: N-terminal GST; dsDNA, one strand shown. The method in brief:
as §1

A further experiment deals with T4, ETV2 (Homo sapiens, UniProt O00321 1-342).
T4 sequence: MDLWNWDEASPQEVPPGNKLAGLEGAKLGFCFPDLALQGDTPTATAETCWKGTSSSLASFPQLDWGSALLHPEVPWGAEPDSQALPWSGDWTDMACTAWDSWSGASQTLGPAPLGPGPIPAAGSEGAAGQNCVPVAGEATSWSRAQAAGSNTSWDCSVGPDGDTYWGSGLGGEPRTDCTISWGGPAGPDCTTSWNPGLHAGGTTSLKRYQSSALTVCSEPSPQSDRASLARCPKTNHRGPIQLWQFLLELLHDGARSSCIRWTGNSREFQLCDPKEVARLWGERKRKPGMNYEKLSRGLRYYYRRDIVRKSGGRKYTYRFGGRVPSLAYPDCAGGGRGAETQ
Conditions: protein: recombinant; tags: N-terminal GST; dsDNA, one strand shown. The method, boiled down: as §1

For another experiment, the target named is T5, ELF3 (Homo sapiens, UniProt P78545 1-371).
T5 sequence: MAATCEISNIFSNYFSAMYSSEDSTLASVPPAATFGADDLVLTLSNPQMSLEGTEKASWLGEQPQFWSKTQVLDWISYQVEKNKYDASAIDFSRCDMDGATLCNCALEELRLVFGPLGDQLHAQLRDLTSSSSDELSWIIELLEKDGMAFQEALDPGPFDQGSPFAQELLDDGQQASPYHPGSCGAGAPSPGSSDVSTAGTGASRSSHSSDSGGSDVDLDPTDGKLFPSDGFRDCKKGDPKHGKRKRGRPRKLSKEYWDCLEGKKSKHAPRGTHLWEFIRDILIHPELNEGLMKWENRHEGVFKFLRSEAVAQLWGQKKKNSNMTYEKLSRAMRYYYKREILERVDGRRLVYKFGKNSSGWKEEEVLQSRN
Conditions: protein: recombinant; tags: N-terminal GST; dsDNA, one strand shown. The method in brief:
as §1

In another experiment the target is CRX (Homo sapiens, UniProt O43186 1-299). Conditions: protein: recombinant; tags: N-terminal GST; dsDNA, one strand shown. The method, boiled down: as §1
Chain of CRX (O43186 whole entry): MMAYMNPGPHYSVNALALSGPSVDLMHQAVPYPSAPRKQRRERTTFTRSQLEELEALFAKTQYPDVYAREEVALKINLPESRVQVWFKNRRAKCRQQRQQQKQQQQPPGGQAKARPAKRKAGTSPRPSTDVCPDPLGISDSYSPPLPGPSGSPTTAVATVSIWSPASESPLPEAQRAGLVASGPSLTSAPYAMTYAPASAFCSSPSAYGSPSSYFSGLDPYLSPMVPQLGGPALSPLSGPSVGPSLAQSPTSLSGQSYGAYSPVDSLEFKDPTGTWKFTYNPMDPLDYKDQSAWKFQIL
For another experiment, the target named is ETV1 (Homo sapiens, UniProt P50549 1-477). Conditions: protein: recombinant; tags: N-terminal GST; dsDNA, one strand shown. The method, boiled down: as §1
Chain of ETV1 (P50549 whole entry): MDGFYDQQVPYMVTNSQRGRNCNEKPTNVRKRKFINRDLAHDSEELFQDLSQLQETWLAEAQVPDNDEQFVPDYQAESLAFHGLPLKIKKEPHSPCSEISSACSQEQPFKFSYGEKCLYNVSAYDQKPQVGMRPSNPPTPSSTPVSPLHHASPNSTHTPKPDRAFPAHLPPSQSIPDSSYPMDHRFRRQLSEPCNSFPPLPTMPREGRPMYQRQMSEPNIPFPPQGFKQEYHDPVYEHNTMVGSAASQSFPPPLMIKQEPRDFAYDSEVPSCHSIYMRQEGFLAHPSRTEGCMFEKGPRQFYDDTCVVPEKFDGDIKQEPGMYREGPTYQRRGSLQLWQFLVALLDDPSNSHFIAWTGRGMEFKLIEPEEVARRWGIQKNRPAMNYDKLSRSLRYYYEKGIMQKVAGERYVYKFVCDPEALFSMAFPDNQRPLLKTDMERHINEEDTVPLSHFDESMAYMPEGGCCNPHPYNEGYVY
For the next experiment, the target named is T6, ERF (Homo sapiens, UniProt P50548 1-548).
T6 sequence: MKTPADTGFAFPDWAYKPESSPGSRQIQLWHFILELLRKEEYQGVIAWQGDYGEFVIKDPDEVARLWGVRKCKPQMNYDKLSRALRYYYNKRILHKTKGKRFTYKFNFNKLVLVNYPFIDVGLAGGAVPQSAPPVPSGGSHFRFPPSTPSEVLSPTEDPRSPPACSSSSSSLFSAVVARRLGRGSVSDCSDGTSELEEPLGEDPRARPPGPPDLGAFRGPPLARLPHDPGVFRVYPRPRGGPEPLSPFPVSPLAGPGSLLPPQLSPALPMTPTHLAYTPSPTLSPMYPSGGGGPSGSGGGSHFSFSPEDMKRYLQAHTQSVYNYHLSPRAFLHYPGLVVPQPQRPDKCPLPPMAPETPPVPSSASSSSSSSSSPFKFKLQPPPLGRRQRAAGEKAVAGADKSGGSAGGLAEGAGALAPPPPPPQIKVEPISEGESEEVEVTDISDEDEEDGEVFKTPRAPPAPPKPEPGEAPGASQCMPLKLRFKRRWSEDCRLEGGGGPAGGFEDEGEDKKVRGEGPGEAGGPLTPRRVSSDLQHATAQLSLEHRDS
Conditions: protein: recombinant; tags: N-terminal GST; dsDNA, one strand shown. The method, boiled down: as §1

In a further experiment the target is T7, ETV3L (Homo sapiens, UniProt Q6ZN32 1-361).
T7 sequence: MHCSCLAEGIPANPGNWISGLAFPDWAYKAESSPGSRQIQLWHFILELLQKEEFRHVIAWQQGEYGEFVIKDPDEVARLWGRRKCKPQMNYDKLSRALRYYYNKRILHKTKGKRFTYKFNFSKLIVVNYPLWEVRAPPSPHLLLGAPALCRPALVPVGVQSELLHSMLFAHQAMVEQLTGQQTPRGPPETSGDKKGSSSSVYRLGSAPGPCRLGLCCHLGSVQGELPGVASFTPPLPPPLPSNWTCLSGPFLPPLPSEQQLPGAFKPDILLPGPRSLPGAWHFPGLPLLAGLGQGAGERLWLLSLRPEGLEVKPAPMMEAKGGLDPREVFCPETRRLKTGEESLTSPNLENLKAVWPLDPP
The settings on record: protein: recombinant; tags: N-terminal GST; dsDNA, one strand shown. The method in brief:
as §1

The target of the next experiment is T8, ETS2 (Homo sapiens, UniProt P15036 1-469).
T8 sequence: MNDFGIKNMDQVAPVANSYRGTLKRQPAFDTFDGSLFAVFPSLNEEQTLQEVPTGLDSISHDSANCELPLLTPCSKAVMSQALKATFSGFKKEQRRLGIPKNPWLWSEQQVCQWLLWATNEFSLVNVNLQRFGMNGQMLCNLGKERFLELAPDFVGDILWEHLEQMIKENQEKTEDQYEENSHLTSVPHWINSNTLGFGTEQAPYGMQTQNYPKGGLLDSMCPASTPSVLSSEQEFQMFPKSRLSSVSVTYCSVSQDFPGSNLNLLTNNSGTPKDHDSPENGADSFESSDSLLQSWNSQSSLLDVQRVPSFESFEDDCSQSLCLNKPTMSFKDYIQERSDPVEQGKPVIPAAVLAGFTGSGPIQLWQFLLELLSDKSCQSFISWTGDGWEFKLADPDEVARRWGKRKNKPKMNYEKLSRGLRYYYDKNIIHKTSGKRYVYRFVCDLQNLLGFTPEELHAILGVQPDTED
The settings on record: protein: recombinant; tags: N-terminal GST; dsDNA, one strand shown. The method in brief:
as §1

The next experiment has as its target T9, SPDEF (Homo sapiens, UniProt O95238 1-335).
T9 sequence: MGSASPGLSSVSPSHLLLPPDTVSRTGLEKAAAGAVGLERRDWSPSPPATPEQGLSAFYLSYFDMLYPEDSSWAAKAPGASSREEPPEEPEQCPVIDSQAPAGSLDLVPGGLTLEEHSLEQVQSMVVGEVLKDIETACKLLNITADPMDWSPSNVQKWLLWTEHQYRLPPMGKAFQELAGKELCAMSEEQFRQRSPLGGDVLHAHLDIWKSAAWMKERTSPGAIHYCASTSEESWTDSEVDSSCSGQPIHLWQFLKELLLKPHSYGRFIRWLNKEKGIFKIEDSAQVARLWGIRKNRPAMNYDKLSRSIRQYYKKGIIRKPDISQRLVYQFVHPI
Conditions: protein: recombinant; tags: N-terminal GST; dsDNA, one strand shown. The method in brief: as §1

Another experiment addresses T10, ETV7 (Homo sapiens, UniProt Q9Y603 1-341).
T10 sequence: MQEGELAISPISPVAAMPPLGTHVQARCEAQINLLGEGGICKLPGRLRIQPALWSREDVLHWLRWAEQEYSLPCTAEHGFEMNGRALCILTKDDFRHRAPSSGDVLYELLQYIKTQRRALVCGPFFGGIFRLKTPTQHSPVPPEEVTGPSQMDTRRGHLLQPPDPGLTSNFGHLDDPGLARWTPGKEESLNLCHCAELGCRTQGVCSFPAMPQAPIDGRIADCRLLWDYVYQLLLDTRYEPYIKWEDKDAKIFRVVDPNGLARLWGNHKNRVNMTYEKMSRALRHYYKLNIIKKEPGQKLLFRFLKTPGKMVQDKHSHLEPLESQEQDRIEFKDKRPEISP
Conditions: protein: recombinant; tags: N-terminal GST; dsDNA, one strand shown. The method, boiled down: as §1

In the next experiment the target is T11, ELF5 (Homo sapiens, UniProt Q9UKW6-2 1-255).
T11 sequence: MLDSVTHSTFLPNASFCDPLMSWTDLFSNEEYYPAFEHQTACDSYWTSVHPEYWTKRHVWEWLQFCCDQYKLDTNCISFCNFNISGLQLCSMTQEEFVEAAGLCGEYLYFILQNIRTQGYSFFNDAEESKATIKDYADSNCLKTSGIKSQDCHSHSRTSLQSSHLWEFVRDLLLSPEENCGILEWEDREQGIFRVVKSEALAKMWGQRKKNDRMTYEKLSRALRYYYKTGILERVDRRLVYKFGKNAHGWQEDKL
Conditions: protein: recombinant; tags: N-terminal GST; dsDNA, one strand shown. The method in brief:
as §1

Another experiment deals with T12, ETV3 (Homo sapiens, UniProt P41162-2 1-143).
T12 sequence: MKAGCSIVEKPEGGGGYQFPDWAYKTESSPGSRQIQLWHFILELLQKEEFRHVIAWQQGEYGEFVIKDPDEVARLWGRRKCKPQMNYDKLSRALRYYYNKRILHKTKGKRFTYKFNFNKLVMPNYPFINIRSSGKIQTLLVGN
Conditions: protein: recombinant; tags: N-terminal GST; dsDNA, one strand shown. The method in brief:
as §1

Another experiment has as its target ETV6 (Homo sapiens, UniProt P41212 1-452). Conditions: protein: recombinant; tags: N-terminal GST; dsDNA, one strand shown. The method in brief:
as §1

Chain of ETV6 (P41212 whole entry): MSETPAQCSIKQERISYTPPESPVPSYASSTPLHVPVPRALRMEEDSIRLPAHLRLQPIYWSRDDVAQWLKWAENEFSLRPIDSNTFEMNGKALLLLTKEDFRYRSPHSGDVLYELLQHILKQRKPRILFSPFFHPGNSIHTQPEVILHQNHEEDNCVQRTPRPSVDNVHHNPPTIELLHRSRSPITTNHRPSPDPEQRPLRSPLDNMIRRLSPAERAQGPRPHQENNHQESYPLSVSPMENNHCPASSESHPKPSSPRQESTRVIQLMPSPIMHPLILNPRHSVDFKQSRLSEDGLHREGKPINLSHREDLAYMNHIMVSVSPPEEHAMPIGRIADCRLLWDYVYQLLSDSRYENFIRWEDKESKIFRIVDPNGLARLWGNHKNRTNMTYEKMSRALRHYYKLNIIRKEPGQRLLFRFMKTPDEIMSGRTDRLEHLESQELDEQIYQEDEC
Chain of HSF1 (Q00613 whole entry): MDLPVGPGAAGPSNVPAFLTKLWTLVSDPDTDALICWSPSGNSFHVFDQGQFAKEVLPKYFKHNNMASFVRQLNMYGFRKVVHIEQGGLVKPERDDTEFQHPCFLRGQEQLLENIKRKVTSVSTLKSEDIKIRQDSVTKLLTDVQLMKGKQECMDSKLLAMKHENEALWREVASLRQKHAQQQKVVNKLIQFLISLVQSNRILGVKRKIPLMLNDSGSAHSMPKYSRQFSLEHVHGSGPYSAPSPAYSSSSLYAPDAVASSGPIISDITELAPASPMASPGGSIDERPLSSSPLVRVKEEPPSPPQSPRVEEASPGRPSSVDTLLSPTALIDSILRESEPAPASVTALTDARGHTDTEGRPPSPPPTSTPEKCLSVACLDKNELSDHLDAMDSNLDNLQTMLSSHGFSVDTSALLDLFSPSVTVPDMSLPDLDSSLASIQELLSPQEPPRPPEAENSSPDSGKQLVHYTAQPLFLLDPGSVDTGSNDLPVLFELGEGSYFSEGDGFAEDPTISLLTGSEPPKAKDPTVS
Chain of ETV5 (P41161 whole entry): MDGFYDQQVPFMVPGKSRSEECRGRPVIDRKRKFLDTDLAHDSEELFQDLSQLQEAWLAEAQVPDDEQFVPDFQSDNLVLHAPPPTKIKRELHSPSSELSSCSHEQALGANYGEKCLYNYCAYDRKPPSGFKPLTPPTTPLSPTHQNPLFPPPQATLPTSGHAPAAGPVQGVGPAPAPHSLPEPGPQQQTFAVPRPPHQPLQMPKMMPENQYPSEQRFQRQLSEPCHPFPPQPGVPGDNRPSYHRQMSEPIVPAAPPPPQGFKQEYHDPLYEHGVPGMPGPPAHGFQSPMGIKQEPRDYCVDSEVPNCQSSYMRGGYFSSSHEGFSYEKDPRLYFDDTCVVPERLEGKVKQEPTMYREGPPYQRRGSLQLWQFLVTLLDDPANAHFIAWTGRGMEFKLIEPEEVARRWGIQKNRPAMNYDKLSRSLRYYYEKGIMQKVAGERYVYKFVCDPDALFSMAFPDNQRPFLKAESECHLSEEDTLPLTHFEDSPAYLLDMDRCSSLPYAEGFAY

For the sequence CCAACT, the binding signal in the experiment with FEV was 1.27 fold enrichment (6-mer frequency, TF over GST control); with ETV5, 1.16 fold enrichment (6-mer frequency, TF over GST control); with HSF1, 1.02 fold enrichment (6-mer frequency, TF over GST control); in the experiment with SPIC it was 1.4 fold enrichment (6-mer frequency, TF over GST control); with ELF4 it was 1.29 fold enrichment (6-mer frequency, TF over GST control); with ELK4, 1.27 fold enrichment (6-mer frequency, TF over GST control). The binding signal with ETV2 is 1.11 fold enrichment (6-mer frequency, TF over GST control); with ELF3, 1.21 fold enrichment (6-mer frequency, TF over GST control); in the experiment with CRX it was 1.01 fold enrichment (6-mer frequency, TF over GST control); with ETV1, 1.21 fold enrichment (6-mer frequency, TF over GST control); with ERF it was 1.13 fold enrichment (6-mer frequency, TF over GST control); with ETV3L it was 1.21 fold enrichment (6-mer frequency, TF over GST control). Also, the binding signal with ETS2 was 1.24 fold enrichment (6-mer frequency, TF over GST control); in the experiment with SPDEF, 1.27 fold enrichment (6-mer frequency, TF over GST control); with ETV7, 1.2 fold enrichment (6-mer frequency, TF over GST control); in the experiment with ELF5 it was 1.17 fold enrichment (6-mer frequency, TF over GST control); in the experiment with ETV3 it was 1.17 fold enrichment (6-mer frequency, TF over GST control); with ETV6 it was 1.18 fold enrichment (6-mer frequency, TF over GST control).
